Source: PubChem
Shown are actives, neighbours in structure and some others; about 3.8% of the full set was active somewhere.
PTAP-TSG101 blk – TSG101-PTAP interaction inhibition, HIV-1 budding. 44,000 tested, under 10 active. Fluorescence polarization, FITC-PTAP peptide/Tsg101, 20 min. Potency, µM (highest dose often 115 µM), hits mostly inhibitors; further: potency means the concentration at half of the fitted maximal effect; 0% is about no effect
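Fluorescence polarization binding of Tsg101 binding domain (10 uM final) to FITC-labeled PTAP-motif peptide (50 nM final) in HEPES pH 7.5/NaCl/Tween 20/EDTA/TCEP buffer; 20 min at r.t. Actives by curve class, <25 µM, efficacy <60% inhibition.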
B2AR arrestin ag – beta-arrestin recruitment by human beta2-adrenergic receptor ligands | P07550 | HTLA Tango cells, beta-arrestin recruitment, luciferase luminescence, 18 h | Potency, µM (titrated, usually from 46.1 µM), usual class: activators | 44,000 tested, under 10 active | AID 1347077;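 further: potency means the concentration at half of the fitted maximal effect; 0% = DMSO and full agonism = EC100 isoproterenol or metaproterenol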
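Tango cell line, 1% FBS DMEM; cpd titration up to 46 microM; 18 hr, 37 degrees C, 5% CO2. Luciferin/ATP substrate mix added, 15 min RT, luminescence. %Activity, CRC fitting, curve-class categorization.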
NTMT1 inh – inhibitors of human N-terminal methyltransferase NTMT1. actives 2.5% (n = 59,000). AID 1645870. Potency, µM (series often up to 114 µM), for inactives: at the highest dose activity change, negative = inhibition, most hits filed as inhibitors. NTMT1 MTase-Glo SAH luminescence, purified enzyme. Q9BV86;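 further: potency means the concentration at half of the fitted maximal effect; plate controls were DMSO vehicle for no effect and no enzyme for full effect; nearly all actives have a fitted effect of over 65% in size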
DRV1 agonist – activates human resolvin D1 receptor GPR32; O75388; CHO-K1 GPR32 beta-arrestin PathHunter luminescence, 90 min; zero percent set by DMSO-only wells; activation, % at 76.9 µM; actives 2.5% (n = 48,000);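 active means activation of at least 60% and not above a set upper limit, about 1 call in 100 departs from these limits; inconclusive means activation of 40% to 60%, or above that upper limit; inactive means activation under 40%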; further: 0% is about no effect
Target sequence (O75388 whole entry, looked up): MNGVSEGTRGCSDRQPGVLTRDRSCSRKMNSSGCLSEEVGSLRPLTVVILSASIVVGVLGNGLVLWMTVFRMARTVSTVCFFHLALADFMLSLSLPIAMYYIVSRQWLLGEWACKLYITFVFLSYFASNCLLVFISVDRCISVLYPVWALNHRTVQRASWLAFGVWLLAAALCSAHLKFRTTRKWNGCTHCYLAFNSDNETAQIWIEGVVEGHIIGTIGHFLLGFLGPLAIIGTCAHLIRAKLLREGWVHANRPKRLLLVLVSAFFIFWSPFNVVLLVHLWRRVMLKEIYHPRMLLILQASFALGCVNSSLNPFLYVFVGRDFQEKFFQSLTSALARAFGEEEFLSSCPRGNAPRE
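Engineered CHO-K1 line co-expressing GPR32-ProLink and EA-beta-arrestin. Compound treatment lasted 90 min at 37 °C. Luminescence was recorded after 1 h with substrate at ambient temperature, relative to DMSO basal wells.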
GALK inh – inhibits human galactokinase. P51570. recombinant GALK, Kinase-Glo ATP luminescence, 1 h. Potency, µM (series often up to 57.5 µM), for inactives: at the highest dose activity, negative = inhibition, usual class: inhibitors. 44,000 tested, under 10 active. AID 1347072;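 further: plate controls were full GALK reaction for no effect and reaction lacking GALK for full effect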
Target sequence (P51570 whole entry, looked up): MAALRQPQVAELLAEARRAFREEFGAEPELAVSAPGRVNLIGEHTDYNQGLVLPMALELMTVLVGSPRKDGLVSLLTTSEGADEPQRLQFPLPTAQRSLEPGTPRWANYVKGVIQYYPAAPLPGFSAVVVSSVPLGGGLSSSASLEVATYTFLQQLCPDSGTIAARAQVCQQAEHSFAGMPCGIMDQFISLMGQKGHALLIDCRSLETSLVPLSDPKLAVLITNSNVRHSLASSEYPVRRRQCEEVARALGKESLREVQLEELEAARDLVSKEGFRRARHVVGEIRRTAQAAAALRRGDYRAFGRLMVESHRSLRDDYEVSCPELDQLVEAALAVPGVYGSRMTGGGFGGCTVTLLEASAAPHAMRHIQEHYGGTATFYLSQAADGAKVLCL
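Luminescent ATP-depletion readout (Kinase-Glo Plus) after 1 h room-temperature incubation of human GALK (5 nM) with galactose 100 µM and ATP 35 µM, pH 8.0 HEPES/Mg2+ buffer; compounds tested in qHTS format.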
SKOV3 invasion – ovarian cancer metastasis inhibition, 3D TME model; SKOV3ip1-GFP adhesion/invasion on 3D omental model, fluorescence; Potency, µM (titrated, usually from 45.8 µM), without a hit: at the highest dose activity change, negative = inhibition, hits mostly inhibitors; actives 0.1% (n = 46,000); AID 1963576;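 further: potency means the concentration at half of the fitted maximal effect; plate controls were DMSO wells for no effect and tomatine positive control wells for full effect; nearly all actives have a fitted effect of over 65% in size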
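A 3D layer of primary human omental fibroblasts, mesothelial cells, fibronectin and collagen I, grown 48 hr, received SKOV3ip1-GFP cells in serum-free medium plus compounds at 0.36-46 umol/L. After 2 hr RT and 16 hr 37 C, fixed adherent GFP cells were counted; normalized to DMSO and tomatine.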
The depositor's hits bear a star; ! = not active in a repeat; [ ] = another dose, or the depositor's remark. Unless noted, the call rests on the fitted dose curve; in most records, active means well fitted curve in the direction sought with a large enough effect; inconclusive means small, poorly fitted or top-dose-only effect, or another doubt; inactive means no such curve, though single readings can be large; an effect the other way counts as inactive or inconclusive.

Screening COc1ccc(NC(=O)CN(C)S(=O)(=O)c2ccc3[nH]c4c(c3c2)CCCC4)cc1OC returned PTAP-TSG101 blk inactive, B2AR arrestin ag inactive, NTMT1 inh -27.1%, DRV1 agonist 3.5, GALK inh -6.7% and SKOV3 invasion inactive.
For CCC(=O)N1c2ccc(S(=O)(=O)N3CCN(c4ccccc4Cl)CC3)cc2CC1C (stereo unspecified) the results were PTAP-TSG101 blk inactive, B2AR arrestin ag inactive, NTMT1 inh 89.1µM*, DRV1 agonist -5.5, GALK inh -0.9% and SKOV3 invasion inactive.
For Cc1cccc(NC(=O)CSc2nc3ccc(NC(=O)c4ccccc4)cc3s2)c1 the results were PTAP-TSG101 blk inactive, B2AR arrestin ag inactive, NTMT1 inh 3.1%, DRV1 agonist 60.2*, GALK inh -0.1% and SKOV3 invasion -23.8%.
CCN(CC)c1ccc(-c2nc(-c3ccccn3)no2)cc1[N+](=O)[O-] was read as PTAP-TSG101 blk inactive, B2AR arrestin ag inactive, NTMT1 inh inconclusive, DRV1 agonist 10.2, GALK inh 3.2% and SKOV3 invasion 0.5%.
For CCCc1c(OCCCCc2nn[nH]n2)ccc(C(C)=O)c1O the results were NTMT1 inh 20.2%[57.5 µM] and DRV1 agonist 86.6*.
`CC(C)n1nc(-c2cc3cc(O)ccc3[nH]2)c2c(N)ncnc21` gave NTMT1 inh 79.4µM*! and DRV1 agonist 0.5.
For COc1ccc(OCCn2c(NC(=O)c3ccc(OC)cc3)nc3ccccc32)cc1 the results were PTAP-TSG101 blk inactive, B2AR arrestin ag inactive, NTMT1 inh 5.7%, DRV1 agonist 62.8*, GALK inh 0.0% and SKOV3 invasion inconclusive.
Cc1cnc(-c2ccccc2C(C)C)nc1NCC1CCN(c2cccnc2)CC1 was read as NTMT1 inh -6.1%[57.5 µM].
CCN(c1ccccc1)S(=O)(=O)c1ccc2[nH]cc(C(=O)NCc3ccc(C)cc3)c(=O)c2c1 was read as PTAP-TSG101 blk inactive, B2AR arrestin ag inactive, NTMT1 inh 5.3%, DRV1 agonist 62.8*, GALK inh 0.1% and SKOV3 invasion -6.7%.
Screening CCOC(=O)N1CCN(C(=O)Cn2sc3nc(C)cc(C)c3c2=O)CC1 returned NTMT1 inh 3.16µM*.
For COc1ccc(NCc2cccn2-c2nnc(N3CCC(C)CC3)s2)c(OC)c1 the results were PTAP-TSG101 blk inactive, B2AR arrestin ag inactive, NTMT1 inh -13.0%, DRV1 agonist -19.8, GALK inh 0.2% and SKOV3 invasion -7.8%.
`Cc1cc(-n2c(C)nc3ccccc3c2=O)ccc1NC(=O)c1ccccc1[N+](=O)[O-]` gave PTAP-TSG101 blk inactive, B2AR arrestin ag inactive, NTMT1 inh -0.7%, DRV1 agonist 94.0*, GALK inh 1.4% and SKOV3 invasion -8.6%.
`O=C(O)c1cccc(NC(=O)c2cccc(S(=O)(=O)Nc3cccc(F)c3)c2)c1` gave PTAP-TSG101 blk inactive, B2AR arrestin ag inactive, NTMT1 inh 7.4%, DRV1 agonist -6.5, GALK inh inconclusive and SKOV3 invasion -0.7%.
Screening CC1CCN(Cc2c(O)ccc3c(=O)c(Oc4ccccc4Cl)c(C(F)(F)F)oc23)CC1 returned PTAP-TSG101 blk inactive, B2AR arrestin ag inactive, NTMT1 inh -3.1%, DRV1 agonist -3.6, GALK inh 3.7% and SKOV3 invasion -5.0%.
`O=C1CC(c2ccccc2C(F)(F)F)c2c(c3ccccc3[nH]c2=O)O1` (stereo unspecified) gave PTAP-TSG101 blk inactive, B2AR arrestin ag inactive, NTMT1 inh 17.6%, DRV1 agonist 4.4, GALK inh 7.0% and SKOV3 invasion inactive.
COc1ccc(-c2cc(=O)oc3c4c(ccc23)OCN(Cc2cccc(OC)c2)C4)cc1 was read as PTAP-TSG101 blk inactive, B2AR arrestin ag inactive, DRV1 agonist 39.3, GALK inh inconclusive and SKOV3 invasion 2.9%.
`CC(=O)N1CCc2cc(S(=O)(=O)NC(Cc3ccccc3)C(=O)Nc3ccc(Cl)cc3)ccc21` (stereo unspecified) gave PTAP-TSG101 blk inactive, B2AR arrestin ag inactive, NTMT1 inh 0.4%, DRV1 agonist 95.8*, GALK inh 8.1% and SKOV3 invasion 10.9%.
Screening CC1CCN(S(=O)(=O)c2nnc(NC(=O)c3cccc(Cl)c3)s2)CC1 returned PTAP-TSG101 blk inactive, B2AR arrestin ag inactive, NTMT1 inh 4.2%, DRV1 agonist 68.5*, GALK inh -0.7% and SKOV3 invasion 0.3%.
Cc1cccc(N2CCN(C(=O)c3noc4c3COc3ccc(C)cc3-4)CC2C)c1 (stereo unspecified) was read as PTAP-TSG101 blk inactive, B2AR arrestin ag inactive, NTMT1 inh -2.4%, DRV1 agonist 39.9, GALK inh 2.2% and SKOV3 invasion -10.9%.
Screening CCc1ccc(C2=C(C)C(N3CCC(C(=O)NCc4ccccc4)CC3)=NS2(=O)=O)cc1 returned PTAP-TSG101 blk inactive, B2AR arrestin ag inactive, NTMT1 inh 17.1%, DRV1 agonist 65.1*, GALK inh -2.3% and SKOV3 invasion -6.7%.
`O=C(Nc1cc(Cl)cc2c1[nH]c1cnccc12)c1cccnc1` gave NTMT1 inh 17.8µM*! and SKOV3 invasion -0.7%.
CC(=O)c1ccc(N2CCN(C(=O)CCc3nnc4n(C)c(=O)c5sccc5n34)CC2)cc1 was read as PTAP-TSG101 blk inactive, B2AR arrestin ag inactive, NTMT1 inh 0.4%, DRV1 agonist 6.2, GALK inh 2.0% and SKOV3 invasion 37.5%.
`CCCC(=O)NCCc1csc(-c2ccc(Cl)cc2)n1` gave NTMT1 inh -13.0%[57.5 µM].
CC(=O)Nc1ccc(NS(=O)(=O)c2ccc3[nH]c4c(c3c2)CCCCC4)cc1 was read as PTAP-TSG101 blk inactive, B2AR arrestin ag inactive, NTMT1 inh inconclusive, DRV1 agonist 80.0*, GALK inh -0.2% and SKOV3 invasion -10.0%.
Screening COc1ccc(CCN2CCC(Nc3nc4ccccc4n3Cc3ccc(F)cc3)CC2)cc1 returned NTMT1 inh inconclusive and DRV1 agonist 94.6*.
